Rows were chosen to be rich in hits. Some 1.8% of all compounds tested hit in one or more screens of this group.
EP2 antag: inhibitors of human EP2 prostaglandin E2 receptor | hit rate 0.52% among 260,000 | AID 1422 | C6 glioma cells expressing human EP2, cAMP TR-FRET; cells stimulated with saturating PGE2 | inhibition, % at 25 µM | P43116;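 active means percent inhibition above 40 after rounding to a whole number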;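 further: rat C6 glioma host cells with rolipram phosphodiesterase inhibitor present; the protocol text gives 20 µM as final concentration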
Target sequence (P43116 whole entry, looked up): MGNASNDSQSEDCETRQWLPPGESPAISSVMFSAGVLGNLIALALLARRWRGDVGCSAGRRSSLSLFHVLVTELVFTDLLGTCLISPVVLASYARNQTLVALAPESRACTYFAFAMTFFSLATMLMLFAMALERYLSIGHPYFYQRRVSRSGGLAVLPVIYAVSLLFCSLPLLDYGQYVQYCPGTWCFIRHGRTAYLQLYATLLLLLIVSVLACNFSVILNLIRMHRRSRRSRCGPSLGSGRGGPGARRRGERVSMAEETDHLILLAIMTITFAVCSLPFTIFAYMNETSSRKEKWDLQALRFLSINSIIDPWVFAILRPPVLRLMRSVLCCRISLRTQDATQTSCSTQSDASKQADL
eIF4E 4G PPI: eIF4E/eIF4G interaction inhibition in translation initiation. TR-FRET eIF4E-eIF4GI(517-606) binding, 2 h. inhibition, % at 21.7 µM. hit rate 0.37% among 220,000;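 active means inhibition above about 30%, limit read from the data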
EP2 mod: modulates human prostaglandin E2 receptor EP2 signaling; P43116; EP2-expressing cells, cAMP HTRF FRET, PGE2 co-stimulation; induction, % at 25 µM; hit rate 0.83% among 260,000; AID 940;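 active means compounds whose cAMP rise, as percent of the full-agonist control response, exceeds 60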;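 further: rat C6 glioma line stably carrying human EP2 under a CMV promoter; the protocol text gives 20 µM as final concentration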
PERK inhibitor: human PERK inhibition, primary cell-based screen; CHO PERK-DD fusion, SEAP luminescence translation reporter; inhibition, % at 5.6 µM; hit rate 0.17% among 220,000; AID 1416;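 active means inhibition above the mean inhibition of all tested compounds plus 3 SD, set separately per screening campaign, cut at about 2.9% in these data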;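 further: PERK kinase domain activated by AP20187 dimerizer at 100 nM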
Hits are given with their value; - = inactive; . = not tested or not shown; ! = not confirmed by another sample; [ ] = remark or other dose.

SMILES	EP2 antag	eIF4E 4G PPI	EP2 mod	PERK inhibitor
O=C(CSc1nnc(-c2ccccc2Cl)o1)Oc1ccc(Br)cc1	47.1!	-	-	-
CCCCCCOc1ccc(-c2ccc(C#N)cn2)cc1	-	-	-	3.1
CCOC(=O)CC(=O)CSc1nc2c(C)c(C)ccc2cc1CC	-	.	-	.
CCN(CC)c1ccc(NC(=O)CSc2nc(O)c(C)c(=O)n2-c2ccc(C)cc2)c(C)c1	-	.	-	.
COc1ccc(-c2c(C)nn3c(N)c(C#N)cnc23)cc1OC	-	38.2	-	-
C[N@@+]1(Cc2ccc(Cl)c(Cl)c2)CCC[C@@H]1c1ccc[n+](Cc2ccc(Cl)c(Cl)c2)c1	50.3	.	-	.
Oc1ccc(/C=N/N2CCN(C3c4ccccc4-c4ccccc43)CC2)cc1	-	-	-	-
CC(=O)Oc1ccc2c(c1)OC(c1ccccc1)CC21CC(C)(C)NC(=S)N1 (centres undefined)	.	39.0	-	-
Cc1cc(N2CCCC2)ccc1CN1CCc2c(nc(N3CCOCC3)[nH]c2=O)C1	.	.	-	.
O=C(NC1CC1)c1cc(-c2ccco2)nc2ccccc12	-	56.5	-	-
COC(=O)c1ccc(S(=O)(=O)N2CCCCCC2)cc1	-	-	-	-
CCOC(=O)c1c(-c2ccc(OCC)cc2)csc1NC(=O)CC	-	.	67.1	.
COc1ccc2[nH]c(=O)c(CN(Cc3ccc(C)cc3)C(=O)Nc3ccccc3OC)cc2c1	-	.	60.9	.
CCOC(=O)c1c(-c2ccc(C)c(C)c2)csc1NC(=O)COC	-	.	92.9	.
CC(=O)[C@H]1CC[C@@H]2[C@]1(C)CC=C1[C@@]23C=C[C@@]2(C[C@H](O)CC[C@@]12C)[C@H](C(=O)O)[C@@H]3C(=O)O	40.8	.	-	.
O=C(Nc1ccc(-c2cn3ccccc3n2)cc1)c1cc(Br)ccc1O	44.6	.	-	.
COCCCn1c(SCc2ccc(Cl)cc2)nc2sc3c(c2c1=O)CCC3	-	.	-	.
CCCc1nc(SCC(=O)Nc2ccc(OC)cc2)c2ccccc2n1	-	.	-	.
NC(=O)C12CCCC(Br)(CCC1)C2	-	91.6	-	-
O=S(=O)(NCc1cccnc1)c1cccn1-c1ncc(C(F)(F)F)cc1Cl	-	-	-	-
Cc1c2cc(O)c(=O)cc-2oc2cc(O)c(O)cc12	-	35![fluorescence artefact?]	-	-
Cc1nnc(SCC(=O)n2c3c(c4ccccc42)CCCC3)s1	-	-	64	-
COC(=O)c1sccc1NC(=O)c1ccccc1	-	-	-	-
COc1cccc(C(=O)N2CCN(Cc3ccccc3F)CC2)c1OC	-	.	-	.
CCOc1ccc2[nH]c(=O)c(CN(CCc3ccccc3)Cc3nnnn3C3CCCCC3)cc2c1	-	.	62.1	.
SMILES	EP2 antag	eIF4E 4G PPI	EP2 mod	PERK inhibitor
CCCOc1cccc(/C(O)=C2/C(=O)C(=O)N(Cc3cccnc3)C2c2ccncc2)c1 (centres undefined)	-	.	-	.
Cc1cc(C)c2[nH]c(=O)c(C(c3nnnn3Cc3ccc(F)cc3)N3CCCCC3)cc2c1 (centres undefined)	-	.	-	.
c1ccc(-c2nc(N3CCCCCC3)c3ccccc3n2)nc1	-	-	61.0	-
Cc1cccc(-n2cnc(C(=O)O)c2)n1	-	-	-	-
Cc1ccccc1-n1nc(C)c(CN(Cc2ccc3c(c2)OCO3)CC(C)O)c1C (centres undefined)	-	.	-	.
CCOC(=O)c1ccc(N2N=C(C(F)(F)F)CC2=O)cc1	-	.	-	.
O=C(Nc1ccccc1O)c1c(O)c2c([nH]c1=O)CCCC2	64!	-	-	-
Cc1nn(CC(=O)Nc2sc3c(c2C#N)CCC(C(C)(C)C)C3)c(C)c1[N+](=O)[O-] (centres undefined)	-	-	-	3.0
CC(C)n1c2ccccc2c2cc([N+](=O)[O-])ccc21	-	-	64.9	-
O=C1NN(c2ccccc2)C(=O)/C1=C/c1ccc(Sc2cccc3ccccc23)o1	-	-	-	-
O=C(O)CSc1nnc(COc2cccc3cccnc23)n1-c1cccc(C(F)(F)F)c1	-	68.3	-	-
Cc1sc(NC(=O)CCC(=O)O)c(C(N)=O)c1C	-	.	-	.
O=C(CSc1nc2ccccc2s1)c1sc2sc3ccccc3[n+]2c1O	66	.	-	.
CCc1cc2cccc(C)c2nc1SCC(=O)Nc1ccc(OC)cc1OC	-	.	-	.
Cc1ccc(N2CC(C(=O)NC3CCCC3)CC2=O)cc1 (centres undefined)	50.0	.	-	.
O=C(CN1C(=O)C2CCCN2S(=O)(=O)c2ccccc21)N1CCOCC1 (centres undefined)	-	.	-	.
O=C(C[n+]1ccc2ccccc2c1)c1ccc2ccc3ccccc3c2c1	59	.	-	.
CCc1ccc2[nH]c(=O)c(CN(CCN(C)C)C(=S)Nc3ccccc3)cc2c1	-	.	-	.
Cc1ccccc1Nc1c(-c2cccnc2)nc2ccccn12	-	-	-	-
Cc1ccccc1NC(=O)CSC(N)=O	-	-	-	3.1
O=c1oc2ccccc2cc1-c1nc(-c2cccs2)cs1	-	-	61	-
CCCCCC(=O)NC(NC(=S)NC1CCS(=O)(=O)C1)C(Cl)(Cl)Cl (centres undefined)	-	40.4	-	-
Cc1cccc(NC(=O)c2c(-c3ccccc3)noc2C)n1	43	-	-	-
COCC(=O)N1CCC[C@H]1Cn1nc(-c2ccc3c(c2)OCO3)ccc1=O	.	.	-	.
CCSC(=Nc1ccccc1)Nc1ccccc1	-	-	-	-
SMILES	EP2 antag	eIF4E 4G PPI	EP2 mod	PERK inhibitor
CCCCC(=O)O[C@H]1CCC2C3CCc4cc(O)ccc4C3CC[C@@]21C (some centres undefined)	-	.	-	.
CC1=NC(=O)C(N=O)N1c1ccccc1 (centres undefined)	50.8	.	-	.
CC(=O)c1ccc2c(c1)C1C=CCC1C(C(=O)O)N2 (centres undefined)	-	31	-	-
CCOC(=O)CSC1=NC(=O)/C(=C\c2ccc(OC(C)=O)cc2)S1	53.4	-	-	-
COc1ccc(C(=O)OCC[N+]2(C)CCOCC2)cc1	-	31	-	-
COC(=O)C1=C(C)NC(=O)C1(NC(=O)c1cccnc1)C(F)(F)F (centres undefined)	.	-	-	-
CCOc1cccc2sc(NC(=O)CC)nc12	-	-	-	-
CCc1ccc2[nH]c(=O)c(CN(CC3CCCO3)C(=S)NC3CCCCC3)cc2c1 (centres undefined)	-	.	82	.
CN(C)[C@H]1C(=O)C(C(=O)NCN2CCCC2)=C(O)[C@@]2(O)C(=O)C3=C(O)c4c(O)cccc4[C@](C)(O)[C@H]3C[C@H]12	44.0	.	-	.
CCOC(=O)C1=C(C)NC(C)=C(C(=O)OCC)C1c1ccc(Br)o1	-	-	-	-
O=C(Nc1ccc2[nH]ccc2c1)c1cccs1	-	32.4	-	-
CCOC(=O)CC(=O)CSc1nc2c(C)c(C)ccc2cc1C	-	-	66!	-
Cc1ccc(C)c2nc(SCC(=O)Nc3ccccc3Cl)c(C#N)cc12	-	.	-	.
